# Over roughly 16,000 sequences, “Z-score” has its median near -0.37; the highest 2% begin near 3.1. Shown is part of a subset that was picked to be rich in the highest values.
# Tested on: RBM10 RRM1-ZnF-RRM2 (GST-tagged construct)
# Test: RNAcompete 7-mer binding Z-score; higher = stronger binding preference
# Procedure, shortened: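 A designed pool of 241 399 RNAs, each up to 41 nt and transcribed from microarray-derived DNA templates, was used at 1.5 nmol with 20 pmol of GST-tagged RBM10 constructs. The mixture, in 1 ml Hepes pH 7.8 buffer with KCl, NaCl, glycerol, DTT, BSA and glutathione Sepharose beads, was held 30 min at 4°C and then washed four times for 2 min at 4°C. Bound RNA was read out by microarray hybridisation, and enrichment of each heptamer motif was scored as a one-sided Z-score over the probes carrying it.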
row,Sequence,RNAcompete 7-mer binding Z-score
1,UGGCACA,0.497
2,GCUGGGA,1.69
3,UAAGGAG,1.9
4,CGAGGAU,1.1
5,AGGGUAG,3.71
6,UCUAGCA,-0.712
7,AGAACAU,-0.398
8,GCAGGAU,1.22
9,GAGGGGU,3.64
10,UGUGGAA,1.47
11,AAUUCAC,-0.643
12,CGGAUAU,0.348
13,CCACGAA,-0.544
14,GGAUCGC,0.538
15,ACGGGUG,3.24
16,UCGGAUG,0.512
17,AAAUGGC,1.42
18,GGGUACA,3.39
19,GGGUACU,2.05
20,GAAUGGU,2.65
21,GGCGAGG,3.22
22,CGCUGGA,-0.027
23,CGAUCUG,-0.795

row,Sequence,RNAcompete 7-mer binding Z-score
1,AGUCGCA,-0.122
2,UGGGAUU,1.63
3,ACGGGAC,2.19
4,GGGCAGA,2.25
5,AGUCCAA,-0.464
6,AGAAAAU,0.0859
7,AACCAGU,-0.235
8,GAACGGG,4.29
9,UAUGGGC,1.64
10,CGUGCGA,-0.209
11,CGGAGGG,2.92
12,AUUCGGA,0.243
13,GUGUGGA,2.7
14,CUGGGCG,1.05
15,CGUGGGU,2.43
16,UUUGCAA,-0.602
17,AACACGU,-0.3
18,AGCGGGU,3.01
19,GGUGGGC,3.19
20,GUGGCGC,1.46
21,CCUUGUC,-0.89
22,UGAGGGG,3.5
23,AAGUGCG,0.698

row,Sequence,RNAcompete 7-mer binding Z-score
1,UAACAGG,1.14
2,GUAAAGG,3.36
3,UGAUUAA,-0.118
4,GUCUCCU,-0.694
5,AAGGAAU,2.34
6,GGUAUGA,1.89
7,UGUGUGG,1.79
8,GAGGGUU,2.88
9,GGGAAUU,1.91
10,ACAGUAA,0.0677
11,GAGUAGA,1.4
12,AAGGUAU,2.03
13,GUUCUAC,-0.759
14,GGACAGU,1.01
15,GGCGGCA,1.12
16,UUGGUGA,1.39
17,AAAAGGU,2.52
18,AGCGCGC,-0.282
19,CCGCUAG,-0.588
20,GACUGUG,-0.198
21,CCAUUUU,-1.08
22,UUCCACA,-0.508
23,GACAAGC,-0.0233

row,Sequence,RNAcompete 7-mer binding Z-score
1,AGCGGGC,1.57
2,GUGGGAA,3.49
3,AGGUUGG,2.71
4,AGGGAUA,4.38
5,UUGGGAU,1.9
6,ACGGUGG,2.73
7,UCGGGGA,1.7
8,CGUCAUA,-0.519
9,CUUAGCU,-0.832
10,UAGGGGA,3.81
11,GGGCGGU,2.58
12,AAUGGGG,4.38
13,CCGGCAC,-0.388
14,AUGACUA,-0.347
15,AUACACA,-0.187
16,GAGAUGG,4
17,GGGAUAA,3.36
18,CGGUGAG,1.64
19,GGGAAGA,3.65
20,GUGGAGG,4.09
21,GGGAGGC,3.2
22,GCGGGUA,2.5
23,GAAGGAG,4.52

# — the supplement of paper PMC5499739
